Laboratory results from PubChem BioAssay (Tox21).
Several values for one entry are separate records, joined by “and”; a condition that tells them apart may be missing. Equal values may be shown once. Results filed as inconclusive are left out. Where a call stands in place of a potency, no number is given. The source holds several records for some structures; these can differ, active in one and inactive in another. Activity calls are given as the source filed them. Calls come from the whole dose curve.

Assay: qHTS assay to identify small molecule antagonists of the sonic hedgehog signaling (Shh) pathway (AID 1259369); note: nearly all actives have a fitted effect of over 45% in size
Settings: NIH/3T3 Gli1-Luc reporter, Shh antagonist, luminescence 24 h; series mostly up to 92.4 µM
Source text: U.S. Tox21 Program National Center for Advancing Translational Sciences [NCATS] NIH Chemical Genomics Center [NCGC] U.S. Environmental Protection Agency [EPA] National Institutes of Environmental Health Sciences [NIEHS] National Toxicology Program [NTP] U.S. Food and Drug Administration [FDA] Tox21 Assay Overview: The sonic hedgehog (Shh) pathway is essential for normal embryonic development. Dysregulation of the Shh pathway can cause severe developmental defects in organs. Therefore chemicals that interfere with the pathway are potential developmental toxicants. A cell line designated 3T3Gli1-Luc (DMB/OARSA/CFSAN/FDA, Laurel, MD), a NIH/3T3 derived clone containing stably integrated Gli1-Luc reporter is used to detect chemical interference of the Shh pathway, by changes in the expression of the firefly Luc gene under the control of the Gli1 transcriptional response element. This cell line was used to screen Tox21 libraries for identifying and prioritizing the potential developmental toxicants that interfere Shh pathway. Conditioned medium-stimulated mode was used to screen for chemicals inhibiting Shh signaling.
Tox21 Assay Protocol Summary: 3T3 Gli1-Luc cells were dispensed at 2,000 per well in 5uL of culture medium into white solid bottom 1536-well plates (Greiner Bio-One, Monroe, NC) using a Multidrop Combi (Thermo Scientific, Waltham, MA) dispenser. The assay plates were incubated at 37 C and 5% CO2 for 4hr, and then 23nL of compounds dissolved in DMSO and positive control were transferred using a Pintool station (Wako, San Diego, CA). The compound transfer was followed by the addition of 1ul conditioned medium or assay buffer using two separate tips of Flying Reagent Dispenser (FRD, Aurora Discovery, San Diego, CA). The assay plates were incubated at 37C and 5% CO2 for 24hr. For luciferase read, 4uL of Amplite Luciferase reporter gene assay reagent (AAT Bioquest, Inc. Sunnyvale, CA) was added to each well of the assay plates using FRD and incubated at room temperature for 30min. The luminescence signal was measured using a ViewLux plate reader (Perkin Elmer, Shelton, CT).
Potency is the fitted concentration of half-maximal effect.

SMILES	Potency
CC(C)(c1cc(Cl)c(O)c(Cl)c1)c1cc(Cl)c(O)c(Cl)c1	30.6 µM (active) and 34.4 µM (active)
N[C@@H](Cc1ccc(N(CCCl)CCCl)cc1)C(=O)O	inactive
Clc1nc(Cl)nc(Cl)n1	inactive
CCC(CC)Nc1c([N+](=O)[O-])cc(C)c(C)c1[N+](=O)[O-]	inactive
CCOc1cc(C=O)ccc1O	inactive
C1=Cc2cccc3cccc1c23	inactive
CCOC(=S)S	10.9 µM (active) and 13 µM (active)
O=P(O)(O)CCCl	inactive
O=Cc1ccco1	inactive
NC(=S)Nc1ccccc1	inactive
Cc1ccc2c(c1N)C(=O)c1ccccc1C2=O	inactive
CCCCCCCCOC(=O)c1ccccc1C(=O)OCCCCCCCC	inactive
O=[N+]([O-])c1cccc2ccccc12	inactive
Oc1c(Cl)c(Cl)c(Cl)c(Cl)c1Cl	inactive
CC(C)C(=O)OCC(C)(C)C(OC(=O)C(C)C)C(C)C (stereo not given)	inactive
Oc1cc(Cl)ccc1Oc1ccc(Cl)cc1Cl	5.58 µM (active)
Nc1c(Cl)cc([N+](=O)[O-])cc1Cl	inactive
Cc1ccc(N)c(N)c1	24.4 µM (active)
Brc1ccc(Oc2cc(Br)c(Br)cc2Br)c(Br)c1	inactive
Cc1ccccc1[N+](=O)[O-]	inactive

SMILES	Potency
NCc1cccnc1	inactive
CCC(=O)O[C@H]1CC[C@H]2[C@@H]3CCC4=CC(=O)CC[C@]4(C)[C@H]3CC[C@]12C	30.6 µM (active) and 18.8 µM (active)
CCCCC(CC)COC(=O)Cl (stereo not given)	inactive
CCOCN(C(=O)CCl)c1c(C)cccc1CC	18.3 µM (active) and 19.3 µM (active)
Nc1ccc(Cl)c(Cl)c1	inactive
C=CCN(CC=C)C(=O)C(Cl)Cl	inactive
O=C(O)C(F)(F)C(F)(F)C(F)(F)C(F)(F)C(F)(F)C(F)(F)C(F)(F)F	inactive
CCCCC(CC)COC(=O)c1ccc(C(=O)OCC(CC)CCCC)c(C(=O)OCC(CC)CCCC)c1 (stereo not given)	inactive
Cc1cc(Cl)ccc1OCCCC(=O)O	inactive
c1ccc(-c2cccc(-c3ccccc3)c2)cc1	inactive
Nc1ccc(Cl)cc1N	inactive and 30.6 µM (active)
COc1ccc(C=O)cc1	inactive
CCN(CC)N=O	inactive
N#Cc1cc(Br)c(O)c(Br)c1	15.3 µM (active) and 7.41 µM (active)
CC(C)Oc1cc(-n2nc(C(C)(C)C)oc2=O)c(Cl)cc1Cl	inactive
CCCCCc1cc(O)cc(O)c1	24.4 µM (active) and 19.3 µM (active)
CN(C)C(=O)Nc1ccc(Cl)cc1	inactive
C[C@]12CCC(=O)C[C@@H]1CC[C@@H]1[C@@H]2CC[C@]2(C)[C@@H](O)CC[C@@H]12	17 µM (active) and 13.7 µM (active)
C=CC(=O)OCCO	24.7 µM (active) and 27.3 µM (active)
COc1ccc(C(CN(C)C)C2(O)CCCCC2)cc1 (stereo not given)	inactive
